# In all, about 13,000 compounds went through this assay and about 3,200 (25%) showed an effect of 50% or more. This is one part of the list.
# Test system: P. falciparum stage V gametocytes
# Parameters: BacTiter-Glo ATP luminescence viability of purified stage V gametocytes in 384-well plates, per cent inhibition versus DMSO
# Conditions: 48 h, 5 µM; inhibitor
row,Structure (SMILES),% Inhibition
1,Cc1ccc(NC(=O)c2ccc(-c3cc4cc(Cl)c(Cl)cc4[nH]3)cc2)cc1OCCN1CCCC1 [TCMDC-141289],43.64%
2,COc1cccc(CN2CCCC(CCC(=O)Nc3ccc(C(F)(F)F)cc3)C2)c1O (stereo not drawn) [TCMDC-124616],-32.93%
3,O=C(NC1CCC(CN2CCC(c3c[nH]c4ccccc34)CC2)CC1)c1cc2ccccc2o1 (stereo not drawn) [TCMDC-139764],94.95%
4,Clc1ccc(CNc2ccnc(NCc3cccnc3N3CCCC3)n2)c(Cl)c1 [TCMDC-135112],11.98%
5,CCOc1ccc(-c2nc(NC(=O)COc3ccc(OC)cc3)sc2C)cc1 [TCMDC-124329],36.75%
6,Cc1ccc(S(=O)(=O)N(C)c2ccccc2C(=O)Nc2ccccc2Oc2ccccc2)cc1 [TCMDC-125068],52.2%
7,COc1ccc(S(=O)(=O)N2CCC(NS(=O)(=O)c3ccc(F)cc3)CC2)cc1 [TCMDC-123512],11.24%
8,O=C(NC12CC3CC(CC(C3)C1)C2)C(=O)c1c[nH]c2ccccc12 [TCMDC-123481],-3.925%
9,Cc1cccc(CN2CCCN(Cc3ccc(C(=O)Nc4ccc(C)c(F)c4)cc3)CC2)c1 [TCMDC-136396],-4.425%
10,O=C(Nc1cc(Cl)cc(Cl)c1)c1cc(Cl)c(=O)n(Cc2ccc(Cl)cc2)c1 [TCMDC-123810],18.7%
11,COCCNCc1ccc(-c2cccc(CNc3ccc(OC)cc3)c2)cc1 [TCMDC-140484],-1.116%
12,NCc1ccc(Nc2nccc(Nc3ccc(-c4ccccc4)cc3)n2)cc1 [TCMDC-136004],25.82%
13,CCC(C)c1ccc(NC(=O)c2ccc(S(=O)(=O)Nc3ccc(OC)c(N4CCN(CC5CC5)CC4)c3)cc2)cc1 (stereo not drawn) [TCMDC-136299],-16.95%
14,Cc1ccn2c(N(Cc3ccccc3)C(=O)c3ccc(Cl)c(Cl)c3)c(-c3ccccc3)nc2c1 [TCMDC-141396],-15.83%
15,O=C(/C=C/c1ccc(Cl)c(Cl)c1)NCCC1CCC(N2CCC(c3c[nH]c4ccccc34)CC2)CC1 (stereo not drawn) [TCMDC-139823],54.15%
16,O=C(Nc1cccc(F)c1)N(Cc1ccc(-c2ccc(CN3CCNCC3)cc2)cc1)C1CCN(Cc2ccccc2)CC1 [TCMDC-139654],96.89%
17,CC(C)(C)c1ccc(CNC(=O)c2cc(CNC3CCNCC3)ccc2O)cc1 [TCMDC-140775],70.98%
18,CN(C)CCCOc1cccc(CCNCc2cccc(Oc3ccc(Cl)cc3)c2)c1 [TCMDC-140091],58.44%
19,COc1ccc(CNC2CCN(C)CC2)cc1-c1ccc(S(=O)(=O)NCCc2ccccn2)cc1 [TCMDC-132246],50.8%
20,Cc1cc2cc(/C=C/C(=O)NC3CCC(CCN4CCc5ccc(C#N)cc5CC4)CC3)ccc2[nH]1 (stereo not drawn) [TCMDC-139673],-19.51%
21,Cc1cccc2nc(-c3ccc(-c4ccc(NC(=O)Nc5ccc(Cl)c(Cl)c5)cc4)s3)[nH]c12 [TCMDC-133273],-52.78%
22,CCNc1cc(C(=O)N[C@@H](Cc2ccccc2)[C@H](O)CNCCc2ccccc2)cc(N2CCCC2=O)c1 [TCMDC-141682],21.5%

row,Structure (SMILES),% Inhibition
1,O=C(O)C(F)(F)F.c1cc(CN2CCN(c3ccncc3)CC2)cc(-c2ccc(-c3nc4ccccc4[nH]3)s2)c1 [TCMDC-132909],11.83%
2,CN(C)CCCNCc1ccc(-c2ccc(F)c(Cl)c2)o1 [TCMDC-125238],41.34%
3,CC[C@H](C)[C@@H](C(=O)N1CCOCC1)N1CC[C@H](NS(=O)(=O)CC(C)(C)c2ccc(Cl)cc2)C1=O [TCMDC-138910],-4.326%
4,CC(C)c1ccc(OCC(O)CN(CCN2CCOCC2)C(=O)Nc2ccc(Br)cc2)cc1 (stereo not drawn) [TCMDC-141492],-0.3608%
5,COc1ccc(CNCc2ccc(F)cc2)cc1-c1ccc(S(=O)(=O)NCCN2CCCC2)c(C)c1 [TCMDC-132224],105.7%
6,C#CCOc1ccccc1CN1CCC(N2CCc3cc(NC(=O)c4cc(C)on4)ccc32)C1 (stereo not drawn) [TCMDC-135075],-4.764%
7,CC1(C)N=C(N)N=C(N)N1OCC1COc2ccccc2O1 (stereo not drawn) [TCMDC-131585],1.956%
8,O=C(NCc1ccc(S(=O)(=O)N2CCC(CN3CCC(c4c[nH]c5ccccc45)CC3)CC2)s1)c1ccccc1 [TCMDC-140170],48.92%
9,COc1ccc(Nc2nccc(NCCNC(=O)Nc3cc(C)ccc3C)n2)cc1 [TCMDC-133644],-56.14%
10,O=C(c1cc(C(=O)NC2CCCCC2)c(=O)n(C2CCCCC2)c1)c1cc(F)ccc1O [TCMDC-124525],20.48%
11,NCc1ccc(-c2ccccc2CN(C(=O)Nc2ccccc2)C2CCN(Cc3ccccc3)CC2)cc1 [TCMDC-140577],94.87%
12,COc1cc2nc(NCC3CCCCC3)nc(NCc3ccccc3)c2cc1OC [TCMDC-132014],59.54%
13,Cc1ccc(F)cc1S(=O)(=O)NCC(C)c1ccc(NC(=O)Nc2cccc(F)c2)cc1 (stereo not drawn) [TCMDC-136380],-32.92%
14,Cc1cc(NC(=O)c2ccco2)ccc1OC1CCN(Cc2ccc(F)cc2)C1 (stereo not drawn) [TCMDC-133760],22.57%
15,NCC(NC(=O)c1ccc(-c2c[nH]c3ncccc23)s1)c1ccccc1 (stereo not drawn) [TCMDC-134154],-44.12%
16,COc1cc(OCCCN(C)Cc2ccc(OC)c(OC)c2)ccc1NC(=O)c1cccc2c(=O)c3cccc(F)c3[nH]c12 [TCMDC-131853],16.5%
17,N#Cc1ccc(N2CCN(Cc3ccc(-c4ccc(-c5nc6cc(C(F)(F)F)ccc6[nH]5)cc4)cc3)CC2)nc1.O=C(O)C(F)(F)F [TCMDC-133113],-14.21%
18,CC(=O)Nc1ccc(C(=O)Nc2ccc(-c3csc(-c4nc5ccccc5[nH]4)c3)cc2)cn1 [TCMDC-132393],4.532%
19,CCCCNCc1cc(Cl)c2ccccc2c1O [TCMDC-137599],77.6%
20,Fc1cc(Cl)ccc1Nc1ccnc2cc(-c3ccc(CNCCN4CCOCC4)o3)ccc12 [TCMDC-138397],-18.32%
21,O=C(NC1CCN(Cc2ccc3c(c2)OCCO3)CC1)c1ccc(-c2cccc(C(F)(F)F)c2)s1 [TCMDC-134337],32.78%
22,CC1(C)NC(N)=NC(=N)N1OCc1nc(N)nc(Nc2ccccc2)n1 [TCMDC-131613],27.92%

row,Structure (SMILES),% Inhibition
1,Cc1cc(C)c2oc(-c3cccc(NC(=O)c4ccc([N+](=O)[O-])o4)c3C)nc2c1 [TCMDC-123704],43.1%
2,O=C(Nc1ccc(C(=O)Oc2ccc3ccccc3c2)cc1)N[C@@H](Cc1ccc(O)cc1)C(=O)NC1CCN(Cc2ccc(O)cc2)C1 (stereo partly drawn) [TCMDC-135358],-34.98%
3,c1ccc2c(CNCCCN3CCN(CCCNCc4c5ccccc5cc5ccccc45)CC3)c3ccccc3cc2c1 [TCMDC-137909],115.6%
4,Cc1ccc2c(OCCN3CCC(Cc4ccc5c(c4)NC(=O)CO5)CC3)cc(F)cc2n1 [TCMDC-141356],22.38%
5,COc1c(C2=CCN(CCCCNC(=O)c3ccc(-c4ccc(C#N)cc4)cc3)CC2)ccc2c1CCCC2 [TCMDC-138753],-8.55%
6,Cc1ccccc1OCC(O)CN1CCC(C2CCN(CC(O)COc3ccccc3C)CC2)CC1 (stereo not drawn) [TCMDC-131841],97.67%
7,Clc1ccc(OCCC2CCN(CCCCCCCN3CCC(CCOc4ccc(Cl)c(Cl)c4)CC3)CC2)cc1Cl [TCMDC-138967],119.8%
8,O=C(Nc1ccc([N+](=O)[O-])cc1)Nc1cc(OCC(F)(F)F)cc(OCC(F)(F)F)c1 [TCMDC-124533],87.27%
9,Cc1cccc2[nH]c(-c3cccc(-c4ccc(NC(=O)CC5NC(=O)c6ccccc65)cc4)c3)nc12 (stereo not drawn) [TCMDC-137094],-30.82%
10,CCC1(CC)C(=O)N=C(N2CCCCC2)N(C)C1=O [TCMDC-124231],77.81%
11,Cc1[nH]c2ccccc2c1C1=CCN(CCN2CCOc3c(Br)cccc3C2=O)CC1 [TCMDC-140965],-7.337%
12,COc1ccc(Cc2c(N)nc3nc(N)nc(N)c3c2C)cc1 [TCMDC-138061],18.63%
13,Cc1ccc(S(=O)(=O)Nc2ccc(Nc3nccc(Nc4cccc5[nH]ncc45)n3)cc2)cc1 [TCMDC-136297],-19.92%
14,COc1cc(CNC[C@@H](O)[C@H](Cc2ccccc2)NC(=O)c2cc(C3CCCC3)cc(N3CCCC3=O)c2)cc(OC)c1 [TCMDC-134558],-9.273%
15,O=C(NCCc1ccccc1)N(Cc1cccc(-c2ccc(CNC3CCCC3)cc2)c1)C1CCN(Cc2ccccc2)CC1 [TCMDC-140618],99.39%
16,CC(C)Sc1nncc(-c2cnnc(SC(C)C)n2)n1 [TCMDC-123740],3.174%
17,CCCCCCNC(=O)C1Cc2c([nH]c3ccccc23)C2(CCN(CCc3ccccc3)CC2)N1 (stereo not drawn) [TCMDC-141085],-57.94%
18,COc1ccc(O)c(C(=O)c2cc(C#N)c(=O)n(-c3ccc(Oc4ccccc4)cc3)c2)c1 [TCMDC-123628],-33.17%
19,Nc1nc(N)c2c(ccc3c2ccn3CCCC2CCCNC2)n1 (stereo not drawn) [TCMDC-138618],26.76%
20,CN(Cc1cccc(F)c1)C1CCN(c2cc(NC(=O)c3ccc(F)cc3)ccn2)C1 (stereo not drawn) [TCMDC-135004],-24.42%
21,Cc1nc(-c2ccc(-c3ccc(C(=O)Nc4ccc(Cl)c(N5CCN(C)CC5)c4)cc3)c(C)c2)no1 [TCMDC-131979],-60.2%
22,Cc1cccc2nc(-c3ccc(-c4cccc(CN5CC(C)OC(C)C5)c4)s3)[nH]c12.O=C(O)C(F)(F)F (stereo not drawn) [TCMDC-133832],-9.101%

# — publication PMC4552634, “A New Set of Chemical Starting Points with Plasmodium falciparum Transmission-Blocking Potential for Antimalarial Drug Discovery” (PLoS ONE, 2015)
